Sampled rows, rich in hits. Any-hit rate of the full collection: about 6.7%.
Pf_Dd2_inh: P. falciparum Dd2 growth inhibition. 2.3% of 94,000 active. SYBR Green, 72 h; active compounds read low. activity change, % at 10 µM; in the data active = activity change below about -80%; inconclusive = no clear call, values can overlap the other calls
T_cruzi_growth-1: T. cruzi proliferation inhibition; 5.9% of 77,000 active; T. cruzi beta-gal in NIH3T3, GalScreen luminescence, 90 h; inhibition, % at 8.34 µM;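 active = mean inhibition above about 93%, with at least 55% of replicates each passing it, limit read from the data, passing the limit was not always enough; inconclusive = only one of those two conditions holds; inactive = neither condition holds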
C_diff_growth: blocks growth of Clostridium difficile. Clostridium difficile clinical isolate growth, OD600, 24 h; active compounds read low. growth activity, negative = inhibition, % at 16 µg/mL (by protocol). 0.25% of 86,000 active. AID 1259249;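 active = mean growth activity at or below -80% and every replicate also at or below -80%; inconclusive = mean at or below -80% but some replicate above -80%; inactive = mean growth activity above -80%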;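 also: 0% = DMSO wells and -100% = levofloxacin 16 µg/mL wells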
T_cruzi_growth-2: inhibitors of T. cruzi proliferation. shares compounds with T_cruzi_growth-1. T. cruzi beta-gal in NIH3T3, GalScreen luminescence, 90 h. inhibition, % at 8.35 µM. AID 651739. 72% of 5,600 active;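 active = mean replicate inhibition above about 95% and at least 55% of replicates individually reaching it, limit read from the data; inconclusive = only one of the two criteria is met; inactive = neither criterion is met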
T_cruzi_growth-3: blocks T. cruzi growth in NIH3T3 host cells | shares compounds with T_cruzi_growth-1 | T. cruzi beta-gal in NIH3T3, GalScreen luminescence, 90 h | inhibition, % at 2.09 µM | 21% of 5,600 active | AID 651740;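 active = mean inhibition above about 95%, with at least 55% of replicates also reaching it, limit read from the data; inconclusive = meets just one of the two conditions; inactive = meets neither condition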;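 also: plate controls were neutral control median for no effect and positive control median for full effect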
3T3_cytotox: cytotoxicity in mouse NIH/3T3 fibroblasts; shares compounds with T_cruzi_growth-1; NIH/3T3 viability, CellTiter-Glo ATP luminescence, 90 h; cytotoxicity (signal decrease), % at 8.35 µM; 14% of 5,600 active;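 active = mean signal decrease across replicates above about 35% based on untreated-well scatter, with enough replicates individually passing, limit read from the data; inconclusive = no rule stated though some were filed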;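 also: 0% = median of neutral control wells and 100% = median of positive control wells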
3T3_cytotox_2: kills mouse NIH/3T3 fibroblasts; shares compounds with T_cruzi_growth-1; NIH/3T3 viability, CellTiter-Glo ATP luminescence, 90 h; inhibition, % at 24.9 µM; 56% of 5,600 active;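 active = mean loss of cell viability signal at or above a set limit, and enough replicates individually reaching it; inconclusive = meets only the mean limit or only the replicate share; inactive = meets neither condition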;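 also: 0% = median of neutral control wells and 100% = median of positive control wells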
An asterisk follows results filed as active; ? = inconclusive; . = not tested or not shown.

SMILES Pf_Dd2_inh T_cruzi_growth-1 C_diff_growth T_cruzi_growth-2 T_cruzi_growth-3 3T3_cytotox 3T3_cytotox_2
COc1cccc(NC(=O)N2CC3(C2)[C@H](c2ccccc2)[C@H](CO)N3C(=O)C2CC2)c1 14 . 1 . . . .
O=C(Nc1cccc(F)c1)N1CCCCN2[C@H](C1)[C@@H](c1ccc(-c3ccccc3F)cc1)[C@@H]2CO -9 101* 65 ? ? 96* 102*
O=C(C[C@@H]1CC[C@H](NC(=O)c2cccnc2)[C@H](CO)O1)NCc1ccncn1 4 -25 0 . . . .
CC(C)(C)[S@](=O)N1Cc2cc(C(=O)NCc3ccncc3)nc(-c3cccc(-c4ccc(C#N)cc4)c3)c2[C@@H]1CCO -67 99* . 103* 57 18 ?
Cc1cc(C(=O)Nc2cccc3c2O[C@H](CN(C)Cc2ccc(C(=O)Nc4ccccc4N)cc2)[C@@H](C)CN([C@@H](C)CO)C3=O)n(C)n1 -87* 106* -2 106* 86 10 23
C[C@@H](NC(=O)[C@H]1N[C@H]2c3ccc(C4=CCCCC4)c(=O)n3C[C@H]2[C@@H]1CO)c1ccccc1 3 -4 4 . . . .
CN(C)C(=O)c1ccc(-c2ccc([C@H]3[C@H](CO)N4CCCCN(C(=O)C5CCCC5)C[C@@H]34)cc2)cc1 16 80 -12 . . . .
C[C@H](CO)N1C[C@H](C)[C@H](CN(C)C(=O)Nc2ccc3c(c2)OCO3)OCCCC[C@H](C)Oc2ccc(NC(=O)Nc3ccc(F)cc3)cc2C1=O -11 104* -4 108* 89 7 7
CC(C)(C)[S@](=O)N1Cc2cc(C(=O)NCc3ccc4c(c3)OCO4)nc(-c3cccc(-c4cccnc4)c3)c2[C@@H]1CCO -56 95 . . . . .
O=C(C[C@@H]1C[C@@H]2c3cc(NS(=O)(=O)c4ccccc4)ccc3O[C@@H]2[C@H](CO)O1)N1CCCCC1 -3 104* -8 64 2 21 18
Cc1ccc(S(=O)(=O)N(C)C[C@@H]2OCCCC[C@H](C)Oc3ccc(NC(=O)c4ccccc4)cc3C(=O)N([C@H](C)CO)C[C@@H]2C)cc1 -72 95* . 104* 55 -14 ?
CC(C)NC(=O)N(C)C[C@@H]1Oc2ncc(C#CC3(O)CCCC3)cc2C(=O)N([C@H](C)CO)C[C@H]1C 23 -52 -3 . . . .
Cc1cc(C(=O)Nc2cccc3c2O[C@H](CN(C)Cc2ccc(C(=O)Nc4ccccc4N)cc2)[C@H](C)CN([C@H](C)CO)C3=O)n(C)n1 -60 103* -1 -49 -59 -10 -13
O=C(c1ccc2c(c1)OCO2)N1CC[C@@H]2[C@@H](CO)Nc3ccc(C#Cc4ccccc4)cc3[C@@H]21 -62 96 3 . . . .
CO[C@H]1CC[C@@H]2CCN(C)C(=O)[C@@H](C)N(C)C(=O)c3cc(C#N)ccc3OC[C@H]1O2 . 0 . . . . .
CCC(=O)N1CCCCN2[C@H](CO)[C@@H](c3ccc(-c4cccnc4)cc3)[C@@H]2C1 21 60 -9 . . . .
C[C@@H]1CN([C@@H](C)CO)C(=O)c2cc(NC(=O)C3CCCCC3)ccc2O[C@H]1CN(C)Cc1ccc(C(=O)O)cc1 -3 -11 0 . . . .
C[C@H](CO)N1C[C@H](C)[C@@H](CN(C)Cc2ccncc2)OCCCC[C@H](C)Oc2ccc(NC(=O)CCC(F)(F)F)cc2C1=O 33 27 -2 . . . .
Cc1ccc(-c2ccc3c(c2)O[C@@H](CN(C)S(C)(=O)=O)[C@@H](C)CN([C@@H](C)CO)S3(=O)=O)cc1 -19 91 -3 . . . .
CC(C)NC(=O)N(C)C[C@@H]1OCCCC[C@H](C)Oc2ccc(NC(=O)Nc3ccc(C(F)(F)F)cc3)cc2C(=O)N([C@H](C)CO)C[C@@H]1C -3 100* -5 100* 1 12 14
C[C@H](CO)N1C[C@H](C)[C@@H](CN(C)S(C)(=O)=O)Oc2ccc(NC(=O)Cc3ccccc3)cc2C1=O 15 50 -4 . . . .
CCCNC(=O)N1C[C@H](O)COC[C@H]2O[C@@H](CC(=O)O)CC[C@@H]21 33 78 -3 . . . .
